# Reference: paper PMC12136788
# Changes are numbered by the printed parent chain. The full ranking holds about 5,800 sequences; the median of “enrichment r” is about 0.54, and the highest 2% start at about 16. Only a selection was taken, and the highest values are over-represented in it overall.
# B1: chr11:46542767:46542868:-|CDS|ENSG00000110497|msi1|total|mutant (ssRNA)
# RNA: GGGAGUUCUACAGUCCGACGAUCAACACGCUCCGCAACCUCAGUCUGGGUCCUACCCGCCGCUCUUUGGGAGGGCCUCUGUCCCGCCACCCUUCCCGGUAUCACCGAGAAACCGCUCCUGGGUUGACAGGAUCUGAGUGGACCCAACAGAGGAUUGAGCAUCA
# B2: chrX:21994482:21994713:+|3pUTR|ENSG00000102172|msi1|total|mutant (ssRNA)
# RNA: GGGAGUUCUACAGUCCGACGAUCCAGCUGAAGGAUGGUCCGACAGCACAGCGAAGACUGCUAAAUGCACUGACCCCCCCCAUCCGAAUGUGAUUUUUGUUCCUUUUUAUUUCUCUGUGGGCUUUUGUUUUUGUUUUUGUUUUGCAACAGAGGAUUGAGCAUCA
# B3: chr19:41261474:41261596:+|3pUTR|ENSG00000167601|msi1|total|mutant (ssRNA)
# RNA: GGGAGUUCUACAGUCCGACGAUCUCUAAAGGUCCACAGGUCCCGACUAUCCGGUGCAAUUUCAAGGUUCUAACCCUAUACUGCCGUAUUCUUUGGGGUGCCCCUCUCCUUCUCCGCUAUCAUUGCUUCCUCCUCCCCAACUGUCAACAGAGGAUUGAGCAUCA
# B4: ENSG00000198589:be:win_4151|CDS|ENSG00000198589|bound_else_gene|NA|bound_elsewhere_windowed (ssRNA)
# RNA: GGGAGUUCUACAGUCCGACGAUCCGGCUACACAUGAACUGGAAAAUAUUGAACCUACUCAAGGCCUUUCAAUAGAAGCCUCUGUGACAUUUUUGCAGAGGCUAAUUAGCCUUGUGGAUGUGCUUAUAUUUGCAAGUUCUCUUGCAACAGAGGAUUGAGCAUCA
# B5: ENSG00000198589:be:win_9651|3pUTR|ENSG00000198589|bound_else_gene|NA|bound_elsewhere_windowed (ssRNA)
# RNA: GGGAGUUCUACAGUCCGACGAUCCUUCAAGUGGUCCCUCUUUUUUUCCUACACACUCAGCUCUUCUCUAAAAGCAAGGAUUUGGAAUGAACAAUUCAGUUUGACAGAAAAAGCUGAAUAAAAUGGCAUCUGUAAUUGAAUUGUCAACAGAGGAUUGAGCAUCA
# B6: chr13:20822168:20822271:-|CDS|ENSG00000132953|unk|total|mutant (ssRNA)
# RNA: GGGAGUUCUACAGUCCGACGAUCUCGAAAAAUCAGAGAAGAUUCAGAUAUGGCACAAGAUUCUCUGCAGUGCCUUGCCCAGUCCGCUUCUCUUCAUGGACCCAUCUUCCCAGAUGAAGGAUCACAAGUUGAUUAUCCCGCACACAACAGAGGAUUGAGCAUCA
# B7: ENSG00000136451:be:win_3201|3pUTR|ENSG00000136451|bound_else_gene|NA|bound_elsewhere_windowed (ssRNA)
# RNA: GGGAGUUCUACAGUCCGACGAUCAACAGUUCUAGGGGGUUGAACUACAUAGUAAAAAAAUAAAAUAAAUAGUACUUAGUGUAAAAUAAUUUUAUAAAUGAUCUUUUGUACUUUAGGACAUUAAAUUGUACAACUUUUGUAUAUCAACAGAGGAUUGAGCAUCA
# B8: chr20:1375301:1375603:-|CDS|ENSG00000088832|control|control|control (ssRNA)
# RNA: GGGAGUUCUACAGUCCGACGAUCGGUAUGCUCUCUCAUUUGUUUUGUUUUGCUUUCUAGUAUUUACCUUUUAUAUUUUUUUAUAGGUGGCAUAUUUAUACGGUUCAAAAAUAAAAAAAGUGAAAAGUCUCACCCUCAUGCCAUCAACAGAGGAUUGAGCAUCA
# B9: ENSG00000198589:be:win_801|CDS|ENSG00000198589|bound_else_gene|NA|bound_elsewhere_windowed (ssRNA)
# RNA: GGGAGUUCUACAGUCCGACGAUCUCAUUUUGUUGGAGGCUGUUUGAUUGUAACAUCAAUAAAGUCAAAAGGAAAAGGCUUUCAACACUGUGUGAAAUUUGAUUUCAAGCCACAAAAGUGGUAUAUGGUUACCAUAGUACACAUCAACAGAGGAUUGAGCAUCA
# B10: chr1:232398519:232398625:-|3pUTR|ENSG00000116991|unk|FALSE|unique (ssRNA)
# RNA: GGGAGUUCUACAGUCCGACGAUCACAGUAGUUUUAUUUCCACAGCCACAUUACCAUAGCAAUAAGAAAGGAGGCAUAGUACAUAGUUGGAAAAGCUUUGUGGGGGGAUUAAAAAAAAAAAAAAGCACUGUUGUGUUUAACACUCAACAGAGGAUUGAGCAUCA
# B11: chr18:68676332:68676434:-|3pUTR|ENSG00000166479|msi1_unk|FALSE|overlapping (ssRNA)
# RNA: GGGAGUUCUACAGUCCGACGAUCAUCAAGAUUAUGAGGUUAAAAAUAAUGUGGUUUUAUAUAGCAUAGUGGUUUUAUUUUGUUAGUUAUUUUUAAAGGAGAAGAAAUGUUACUUUUUAACUUUAUACUCAGUUGCAUUAUCAUCAACAGAGGAUUGAGCAUCA
# B12: ENSG00000136451:be:win_3251|3pUTR|ENSG00000136451|bound_else_gene|NA|bound_elsewhere_windowed (ssRNA)
# RNA: GGGAGUUCUACAGUCCGACGAUCCUUAGUGUAAAAUAAUUUUAUAAAUGAUCUUUUGUACUUUAGGACAUUAAAUUGUACAACUUUUGUAUAUAUAAAAGCUUAGGAACUUUCUGUUUAGCAGGAAGGCAACACAUUCCUACACAACAGAGGAUUGAGCAUCA
# B13: chr18:68676332:68676434:-|3pUTR|ENSG00000166479|msi1_unk|total|mutant (ssRNA)
# RNA: B11 RNA with U61C, A62C, U66C, A67C, U83C, A84C
# B14: ENSG00000136451:be:win_3151|3pUTR|ENSG00000136451|bound_else_gene|NA|bound_elsewhere_windowed (ssRNA)
# RNA: GGGAGUUCUACAGUCCGACGAUCUGAGACAGACUUCCUACAUCAGGGACAGGUAUCUGUGUGUCAUUAUACAAAACAGUUCUAGGGGGUUGAACUACAUAGUAAAAAAAUAAAAUAAAUAGUACUUAGUGUAAAAUAAUUUUACAACAGAGGAUUGAGCAUCA
# B15: chr19:34469546:34469571:+|3pUTR|ENSG00000126261|msi1_unk|total|mutant (ssRNA)
# RNA: GGGAGUUCUACAGUCCGACGAUCGUUGCCUUUUUAAUGUAAAUACCCGCCGGUAUCAUUAACCGUUUCAAAAUAUUGUGGUUCCGUAAAGUUGAUACCUGGUUAUAAAUAUUAUGCCUUUAUUUUUGGCCCGAAGAAGAAUUACAACAGAGGAUUGAGCAUCA
# B16: chr4:65323451:65323552:-|3pUTR|ENSG00000145242|msi1|FALSE|unique (ssRNA)
# RNA: GGGAGUUCUACAGUCCGACGAUCAUCAAGAAAAAGUACAAUACAGGGUGUAUAUUUAUUUUUUGUGUUAUAAAGUUUACUUUUAGUUGCUCUUCUAGAGAUUAUUAGGUAAUAAAUGUGUAUAUACUGUAUAAUUUGCAAUAUCAACAGAGGAUUGAGCAUCA
# B17: chr1:232398519:232398625:-|3pUTR|ENSG00000116991|unk|total|mutant (ssRNA)
# RNA: B10 RNA with U28C, A29C, U56C, A57C, U76C, A77C, U83C, A84C
# B18: chr19:34469546:34469571:+|3pUTR|ENSG00000126261|msi1_unk|FALSE|overlapping (ssRNA)
# RNA: B15 RNA with C49U, C50A, C62U, C63A, C83U, C84A, C130U, C131A
# B19: chr16:46660370:46660459:-|3pUTR|ENSG00000069329|msi1_unk|total|mutant (ssRNA)
# RNA: GGGAGUUCUACAGUCCGACGAUCAAAAGGAAACCGCUCACCAUACUCCUUUCCAUGUACAUCCAGUGAGGGUUUUAUUACGCCCGGUUUCCCUUCCACCGAUUGUGCCUUUCAGAAAUGCUGAGGCCGGUUUCCCAUUUCUUACAACAGAGGAUUGAGCAUCA
# B20: chr8:48920054:48920155:-|CDS|ENSG00000019549|unk|FALSE|unique (ssRNA)
# RNA: GGGAGUUCUACAGUCCGACGAUCACCUAUUCAACUUUUUCUGGGCUGGCCAAACAUAAGCAGCUGCACUGCGAUGCCCAGUCUAGAAAAUCUUUCAGCUGUAAAUACUGUGACAAGGAAUAUGUGAGCCUGGGCGCCCUGAAGCAACAGAGGAUUGAGCAUCA
# B21: ENSG00000136451:be:win_351|CDS|ENSG00000136451|bound_else_gene|NA|bound_elsewhere_windowed (ssRNA)
# RNA: GGGAGUUCUACAGUCCGACGAUCUACCAUCGCUGGGGACAGCAGCCGAACUUCGUUGGUCUCGACCAUUGCAGGCAUCUUGUCAACAGUCACUACAUCUUCCUCGGGCACCAACCCCAGUAGCAGUGCCAGCACCACAGCUAUCAACAGAGGAUUGAGCAUCA
# B22: chr8:103427116:103427218:+|CDS|ENSG00000164934|unk|total|mutant (ssRNA)
# RNA: GGGAGUUCUACAGUCCGACGAUCGUAUACUGGGAUUGAUCAUCACUGGAAAGAAGCUGUUUUUGCCACAUGUGGACAGCAAGCCGACAUUUGGGAUGAACAAAGAACUAAUCCUAUAUGUUCAAUGACCUGGGGAUUUGACAGCAACAGAGGAUUGAGCAUCA
# Target: MSI1 full-length (mouse, UniProt Q61474 1-362)
# Sequence (Q61474 whole entry): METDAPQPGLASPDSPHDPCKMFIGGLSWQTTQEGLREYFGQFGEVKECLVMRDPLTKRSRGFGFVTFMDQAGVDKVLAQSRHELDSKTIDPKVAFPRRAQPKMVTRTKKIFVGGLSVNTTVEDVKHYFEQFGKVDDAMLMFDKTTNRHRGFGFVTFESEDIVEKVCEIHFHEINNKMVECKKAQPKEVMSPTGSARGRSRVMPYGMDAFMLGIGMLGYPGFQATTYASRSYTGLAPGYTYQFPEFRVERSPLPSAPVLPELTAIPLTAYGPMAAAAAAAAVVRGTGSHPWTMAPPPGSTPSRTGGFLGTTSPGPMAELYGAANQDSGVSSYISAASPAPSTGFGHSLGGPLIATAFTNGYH
# Assay: nsRBNS (natural sequence RNA bind-n-seq); RBNS binding buffer (assumed for nsRBNS): 25 mM Tris pH 7.5, 150 mM KCl, 3 mM MgCl2, 0.01% Triton X-100, 500 ug/ml BSA, 20 U/ml SUPERase-In, 4 C; UNK is unkempt and MSI1 is Musashi-1; names of the RNAs are library labels; protein concentration not given here; high values mean tight binding
row,Binder,binding signal [enrichment R]
1,B1,0.529
2,B2,0.697
3,B3,0.848
4,B4,0.181
5,B5,0.318
6,B6,0.303
7,B7,23.1
8,B8,2.12
9,B9,0.264
10,B10,18.4
11,B11,69.1
12,B12,10.7
13,B13,0.295
14,B14,15.5
15,B15,1.89
16,B16,11.9
17,B17,0.46
18,B18,35.8
19,B19,0.39
20,B20,0.478
21,B21,0.413
22,B22,0.362
